Shown are actives, neighbours in structure and some others; about 4.6% of the full set was active somewhere.
D1 potentiator = potentiators of human D1 dopamine receptor; P21728; potentiation, % at 10 µM; 360,000 tested, 0.036% active; HEK293 TREx D1 cells, calcium flux, dopamine EC20 potentiation; in the data active means potentiation above about 30%
Target sequence (P21728 whole entry, looked up): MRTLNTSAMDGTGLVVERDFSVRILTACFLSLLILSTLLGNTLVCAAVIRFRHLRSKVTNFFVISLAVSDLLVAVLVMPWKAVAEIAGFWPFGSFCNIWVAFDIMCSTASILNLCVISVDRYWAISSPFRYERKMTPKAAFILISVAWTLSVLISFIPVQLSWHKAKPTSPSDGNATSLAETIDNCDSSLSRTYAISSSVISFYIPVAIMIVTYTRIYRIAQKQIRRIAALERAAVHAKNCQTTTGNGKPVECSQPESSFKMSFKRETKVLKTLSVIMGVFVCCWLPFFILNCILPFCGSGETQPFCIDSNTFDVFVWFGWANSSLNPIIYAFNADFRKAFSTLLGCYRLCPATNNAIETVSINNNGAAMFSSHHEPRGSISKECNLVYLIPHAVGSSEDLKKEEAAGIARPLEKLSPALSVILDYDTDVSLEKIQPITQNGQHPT
TRHR PAM = TRH receptor (human) allosteric enhancement; P34981; TRHR cells, fluo-8 calcium fluorescence, EC20 TRH enhancement; enhancement, % at 2 µM; 360,000 tested, 0.66% active; in the data active means enhancement above about 30%
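TRHR-expressing cells loaded with fluo-8 calcium dye were read kinetically (ex 480/em 530) during compound addition, then stimulated with an EC20 of TRH (10 nM final). Enhancement of the Gq-mediated intracellular calcium response was scored.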
D1 agonist = human D1 receptor agonism; P21728; 360,000 tested, 1% active; HEK293 T-REx D1 cells, calcium flux, agonist mode; activation, % at 2 µM
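Agonism was scored from calcium flux recorded over 180 s (1 read/s) after pintool compound addition, following a 10-cycle baseline. Cells were inducible force-coupled HEK293 TREx D1, plated overnight at 30 C and loaded with no-wash calcium dye.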
D1 antag = antagonists of human D1 dopamine receptor; P21728; HEK293 TREx D1 cells, calcium flux, dopamine EC80; hits give low values; activity change, negative = inhibition, % at 10 µM; 360,000 tested, 3.2% active; AID 504652; in the data active means activity change below about -30%
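Kinetic fluorescence of a calcium dye serves as the read-out. D1-expressing Hek293 Trex cells, induced overnight at 30 C, are exposed to compound for 180 s before an EC80 dopamine addition, then read 180 s further.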
TRHR agonist = agonists of human TRH receptor. 360,000 tested, 0.18% active. TRHR cells, calcium flux fluo-8, FDSS agonist mode. AID 493084. activation, % at 2 µM. P34981
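Steps: seed TRHR cells overnight; add fluo-8 no-wash Ca dye, RT 30 min–1.5 h; record 10 s baseline; pin-transfer compounds; monitor fluorescence 1 cycle/s for the agonist window. Calcium increases flag candidate agonists.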
A number is an active result; n = inactive; x = no result shown; ! = a repeat was not active. Unless noted, no stated cut-off is given here; in the data, active means activation above about 30%; inactive means the rest.

SMILES | D1 potentiator | TRHR PAM | D1 agonist | D1 antag | TRHR agonist
CN(C)Cc1c(O)ccc2cc(-c3nc4ccccc4n3C)c(=O)oc12 | n | 40 | n | n | n
CCC(C)(C)c1ccc(OCCCC[n+]2ccc(C)cc2)c(C(C)(C)CC)c1 | n | n | 127 | n | n
O=C(CN1CCN(c2ccc([N+](=O)[O-])cc2)CC1)Nc1ccccn1 | n | n | n | n | n
O=C(CCCc1ccccc1)NC1CC(=O)N(c2ccc(F)cc2)C1 (stereo not drawn) | n | n | n | x | n
Cc1ccc(NC(=O)C2CCC(N3C(=O)C4CCCCC4C3=O)CC2)cc1 (stereo not drawn) | n | n | n | n | n
CCN(CC)c1ccc2cc(C(C)=O)c(=O)oc2c1 | n | n | 145.9 | n | 66.5
CCOc1ccccc1NC(=O)CN1C(=O)COc2ccc(S(=O)(=O)N3CCCCCC3)cc21 | n | n | n | n | n
Cc1ccc(N(C)C(=O)Cn2cc(S(=O)(=O)N3CCCC3)c(S(=O)(=O)N3CCCC3)c2)cc1 | n | n | n | n | n
COC(=O)c1ccccc1NC(=O)Cn1ncc2c(C)n(Cc3ccc(F)cc3)c(C)c2c1=O | n | n | n | -71 | n
O=C(NC1CC2CCCC(C1)N2C(=O)Nc1cccc(F)c1)C1CC1 (stereo not drawn) | n | n | n | n | n
COc1cccc2cc(-c3nc4ccccc4[nH]3)c(=O)oc12 | n | n | n | n | n
Cc1ccc(NC(=O)C(C)c2cccc(C(=O)c3ccccc3)c2)cc1O (stereo not drawn) | n | n | n | -32 | n
O=C(O)CCCCCNC(=O)CCn1cnc2ccccc2c1=O | n | n | n | -51 | n
O=C(O)c1ccccc1-c1nnc2c(Cl)cc(C(F)(F)F)cn12 | n | n | n | -38 | n
N#Cc1ccc(-c2cccs2)nc1SCC(=O)Nc1cccc(C(F)(F)F)c1 | n | n | n | n | n
COC(=O)C1(c2ccccc2)NC(c2ccc(O)cc2)C2C(=O)N(c3ccc4c(c3)OCO4)C(=O)C21 (stereo not drawn) | n | n | n | -56 | n
COc1ccc(NC(=O)c2nnn(Cc3ccc(Br)cc3F)c2N)c(OC)c1 | n | n | 34.2 | n | n
Cc1ccc(NC(=S)NC2CC3CCCC(C2)N3Cc2ccco2)cc1 (stereo not drawn) | n | n | 41 | -65 | n
CCN1C(=O)c2ccccc2S(=O)(=O)c2ccc(C(=O)NCc3ccccc3OC)cc21 | n | n | n | n | n
N[C@@H](CO)c1nnc([C@H](CCC(=O)O)NC(=O)C2CCNCC2)o1 | n | n | n | -38 | n
COc1ccccc1CNC(=O)CN1C(=O)NC2(CCCc3ccccc32)C1=O (stereo not drawn) | n | n | n | -37.9 | n
Cc1oc2ncn(CC(C)C)c(=O)c2c1C(=O)N1CCN(c2ccc(F)cc2)CC1 | n | n | n | n | n
Cc1ccc(-c2nnc3ccccc3c2C(=O)Nc2ccc(C)c(F)c2)cc1 | n | n | n | n | n
COc1ccc(N2CC(C(=O)Nc3c4c(nn3-c3ccccc3)CS(=O)(=O)C4)CC2=O)cc1 (stereo not drawn) | n | n | n | -52 | n
NCC12CC3CC(C1)CC(c1ccc(Cl)cc1)(C3)C2 | n | n | 38 | n | n
SMILES | D1 potentiator | TRHR PAM | D1 agonist | D1 antag | TRHR agonist
COc1cc(C(=O)Nc2cccc(-n3cnnn3)c2)cc(OC)c1OC | n | n | n | n | n
COCCN(C(=S)Nc1ccccc1C)C(C)c1ccco1 (stereo not drawn) | n | n | n | -70.8 | n
O=C(CC1N=C2c3ccccc3N=C(SCc3ccccc3Cl)N2C1=O)NCc1cccs1 (stereo not drawn) | n | n | n | n | n
CN1CCN(CCC(=O)Nc2ccccc2)CC1 | n | n | n | -35.7 | n
Cc1ccc(S(=O)(=O)Nc2ccc3c(c2)c(C(=O)OC(C)C)c(C)n3S(=O)(=O)c2ccc(C)cc2)cc1 | n | n | n | n | n
Cc1cc(C)c(S(=O)(=O)N2CCCCC2)cc1N(C)S(=O)(=O)c1ccc(Cl)cc1 | n | n | n | -30.6 | n
CCOc1nc(-c2ccc(C)cc2)ccc1-c1noc(-c2ccccc2F)n1 | n | n | n | n | n
O=C(c1ccc(F)cc1)N1CCC(c2nc3ccccc3s2)CC1 | n | n | n | n | n
COC(=O)CCC(=O)NNC(=O)c1cccc(Br)c1 | n | n | n | -37.5 | n
CSC1=C(C#N)C(c2ccccc2Cl)C(C(=O)c2cccs2)C(O)(C(F)(F)F)N1 (stereo not drawn) | n | n | n | -31.0 | n
OCCN1CCN(c2nc(NCc3ccco3)c3ccccc3n2)CC1 | n | n | n | n | n
COc1ccc(CC(=O)N2CCc3c([nH]c4ccccc34)C2c2ccc(SC)cc2)cc1 (stereo not drawn) | n | n | n | -40 | n
COc1ccc(C(=O)Nc2n[nH]c(-c3ccncc3)n2)cc1 | n | n | n | -47.1 | n
C/C(=N\NC(=O)C(O)c1ccccc1)c1ccc(Cl)s1 (stereo not drawn) | n | n | n | n | n
CCOc1ccccc1NS(=O)(=O)c1ccc2[nH]c(=O)[nH]c2c1 | n | n | n | n | n
O=C(c1ccc(OC2CCN(CCc3ccccc3)CC2)cc1)N1CCC[C@H]1CO | n | n | n | -78.5 | n
COc1cccc(-c2ccc(NC(=O)C3CCCN(Cc4cnc(C)n4C)C3)cc2)c1 (stereo not drawn) | n | n | n | n | n
CCN(Cc1ccccc1)S(=O)(=O)c1ccc(N2CCCCS2(=O)=O)cc1 | n | n | n | -31.2 | n
COc1ccc(N2CCN(c3ncccc3-c3nc(-c4ccccc4C)no3)CC2)cc1 | n | n | n | -31 | n
COc1ccc(C)cc1NCc1cc(=O)oc2cc(-c3ccccc3)c(O)cc12 | n | n | n | -30 | n
COc1cccc(-c2noc(COc3cccc(C)c3C)n2)c1 | n | n | n | n | n
NC1=NC(=Nc2ccc(Cl)cc2)c2ccccc21 | n | n | n | -41 | n
Cn1cc(CN2CCN(Cc3ccc4c(c3)OCO4)CC2)c(-c2ccccc2F)n1 | n | n | n | -31 | n
C=CCn1cc(CN2CCC(C(=O)Nc3cccc(-c4cccc(F)c4)c3)CC2)c(C)n1 | n | n | n | -38.6 | n
Cc1ccc(CN(C(=O)COc2ccc(C(C)C)cc2)C2CCS(=O)(=O)C2)o1 (stereo not drawn) | n | n | n | n | n
COC(=O)c1ccccc1NC(=O)c1nc(S(=O)(=O)Cc2ccccc2F)ncc1Cl | n | n | n | n | n
Cc1cc(C)nc(SCC(=O)c2ccc(O)cc2O)n1 | n | n | n | -43 | n
Cc1ccc(NC(=O)CN(C)C(=O)Cn2c(=O)oc3ccccc32)cc1 | n | 31.2 | n | n | n
Cc1cccc(-c2nc(CSc3nncn4c3cc3oc(C)cc34)c(C)o2)c1 | n | n | n | n | n

High-throughput results from PubChem.
